Experimental data from the supplement of paper PMC11006884.
The full data set covers some 6,500 targets. This sample favours those with a hit. About 2% of all pairs of compound and target were hits. Unmarked numbers belong to inactive results.

Compound: COC(=O)C#Cc1ccccc1 [methyl 3-phenylpropiolate]
Test: log2 ratio of iodoacetamide-alkyne labeling of the cysteine site, DMSO over compound (competition); higher = stronger covalent engagement of the cysteine by the compound, active = 1 or more
Details: 500 µM; treatment time 1 h; system: HEK293T cell lysate
How it was run: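 HEK293T lysate (2 mg/mL) was treated with DMSO or electrophile (500 µM, 1 h, ambient temperature), then iodoacetamide alkyne (1 h), clicked to sCIP-TMT reagents, pooled, trypsin-digested overnight at 37 °C, streptavidin-enriched and acid-eluted. Peptides were run on Orbitrap Eclipse LC-MS/MS with FAIMS and quantified in FragPipe. The log2 competition ratio per cysteine is mean control-channel over mean compound-channel reporter intensity. Duplicate channels and three replicates were used, and cysteines quantified in only one replicate were excluded.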

Chain of UniProt P22087 (P22087 whole entry, looked up): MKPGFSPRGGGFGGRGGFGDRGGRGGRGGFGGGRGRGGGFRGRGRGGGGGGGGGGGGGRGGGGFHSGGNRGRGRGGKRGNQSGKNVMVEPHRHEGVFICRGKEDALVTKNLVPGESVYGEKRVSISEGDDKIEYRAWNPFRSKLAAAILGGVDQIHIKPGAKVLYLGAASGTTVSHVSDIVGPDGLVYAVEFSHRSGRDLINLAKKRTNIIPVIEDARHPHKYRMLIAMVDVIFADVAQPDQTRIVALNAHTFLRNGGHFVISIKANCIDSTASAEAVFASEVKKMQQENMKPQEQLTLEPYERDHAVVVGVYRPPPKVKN
Chain of UniProt P26358 (P26358 whole entry, looked up): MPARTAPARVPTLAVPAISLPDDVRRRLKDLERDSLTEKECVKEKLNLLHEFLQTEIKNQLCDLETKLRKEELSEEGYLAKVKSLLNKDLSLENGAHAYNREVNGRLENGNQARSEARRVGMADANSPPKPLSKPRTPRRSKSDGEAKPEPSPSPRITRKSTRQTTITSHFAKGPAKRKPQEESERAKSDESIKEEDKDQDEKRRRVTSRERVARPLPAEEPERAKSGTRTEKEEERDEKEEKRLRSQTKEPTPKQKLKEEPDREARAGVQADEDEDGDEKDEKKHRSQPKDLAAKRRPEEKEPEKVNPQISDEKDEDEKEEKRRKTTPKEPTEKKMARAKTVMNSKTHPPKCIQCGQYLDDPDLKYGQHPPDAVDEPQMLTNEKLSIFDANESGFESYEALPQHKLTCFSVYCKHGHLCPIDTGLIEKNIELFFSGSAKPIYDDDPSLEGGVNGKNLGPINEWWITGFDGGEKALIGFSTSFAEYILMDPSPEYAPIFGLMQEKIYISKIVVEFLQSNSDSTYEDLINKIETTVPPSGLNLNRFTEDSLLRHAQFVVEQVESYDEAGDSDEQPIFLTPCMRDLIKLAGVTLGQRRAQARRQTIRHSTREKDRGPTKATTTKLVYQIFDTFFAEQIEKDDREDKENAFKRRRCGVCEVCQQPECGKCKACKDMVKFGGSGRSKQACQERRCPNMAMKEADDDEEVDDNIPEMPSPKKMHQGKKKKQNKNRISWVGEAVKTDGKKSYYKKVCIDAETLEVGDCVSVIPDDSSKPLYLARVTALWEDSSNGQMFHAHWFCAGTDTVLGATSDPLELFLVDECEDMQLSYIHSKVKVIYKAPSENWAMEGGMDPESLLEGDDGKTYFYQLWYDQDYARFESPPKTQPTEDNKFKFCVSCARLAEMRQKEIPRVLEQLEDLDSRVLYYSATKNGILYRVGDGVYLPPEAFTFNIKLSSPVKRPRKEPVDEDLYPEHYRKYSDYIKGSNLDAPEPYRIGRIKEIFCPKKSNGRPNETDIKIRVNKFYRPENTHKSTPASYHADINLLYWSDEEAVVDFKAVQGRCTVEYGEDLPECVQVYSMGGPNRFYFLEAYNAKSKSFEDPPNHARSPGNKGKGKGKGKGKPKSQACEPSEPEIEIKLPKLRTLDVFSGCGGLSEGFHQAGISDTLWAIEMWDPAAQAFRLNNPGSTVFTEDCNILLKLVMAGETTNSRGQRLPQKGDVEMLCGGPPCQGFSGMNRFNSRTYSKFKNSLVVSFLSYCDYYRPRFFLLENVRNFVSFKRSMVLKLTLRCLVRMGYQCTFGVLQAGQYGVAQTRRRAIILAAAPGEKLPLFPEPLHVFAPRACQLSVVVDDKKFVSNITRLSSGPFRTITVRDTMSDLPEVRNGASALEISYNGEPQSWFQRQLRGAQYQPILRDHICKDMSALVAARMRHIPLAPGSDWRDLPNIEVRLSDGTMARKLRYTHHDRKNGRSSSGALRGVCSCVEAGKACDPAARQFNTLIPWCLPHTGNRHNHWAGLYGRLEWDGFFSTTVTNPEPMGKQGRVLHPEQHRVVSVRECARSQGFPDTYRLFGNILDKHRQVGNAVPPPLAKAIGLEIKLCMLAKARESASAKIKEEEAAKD
Chain of UniProt P20073 (P20073 whole entry, looked up): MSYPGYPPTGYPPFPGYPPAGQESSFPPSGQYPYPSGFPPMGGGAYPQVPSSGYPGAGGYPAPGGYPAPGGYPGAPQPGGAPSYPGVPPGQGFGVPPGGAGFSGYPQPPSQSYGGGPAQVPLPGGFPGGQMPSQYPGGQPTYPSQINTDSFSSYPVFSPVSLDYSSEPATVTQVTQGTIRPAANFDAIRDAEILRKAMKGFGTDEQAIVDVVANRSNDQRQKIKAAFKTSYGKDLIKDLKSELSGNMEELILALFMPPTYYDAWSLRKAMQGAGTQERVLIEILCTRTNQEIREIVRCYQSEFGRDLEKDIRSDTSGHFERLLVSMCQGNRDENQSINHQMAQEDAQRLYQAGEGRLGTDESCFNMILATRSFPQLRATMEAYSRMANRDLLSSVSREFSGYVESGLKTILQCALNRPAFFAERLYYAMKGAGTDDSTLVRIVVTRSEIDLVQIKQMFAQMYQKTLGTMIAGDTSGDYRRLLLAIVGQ
Chain of UniProt P45880 (P45880 whole entry, looked up): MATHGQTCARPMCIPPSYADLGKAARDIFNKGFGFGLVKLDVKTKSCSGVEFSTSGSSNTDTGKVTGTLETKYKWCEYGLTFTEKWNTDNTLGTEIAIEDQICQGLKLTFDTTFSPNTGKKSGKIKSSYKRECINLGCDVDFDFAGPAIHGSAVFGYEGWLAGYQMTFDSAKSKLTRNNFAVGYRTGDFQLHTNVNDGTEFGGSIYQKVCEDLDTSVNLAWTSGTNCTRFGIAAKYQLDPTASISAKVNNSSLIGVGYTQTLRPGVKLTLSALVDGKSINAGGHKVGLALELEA
Chain of UniProt P50502 (P50502 whole entry, looked up): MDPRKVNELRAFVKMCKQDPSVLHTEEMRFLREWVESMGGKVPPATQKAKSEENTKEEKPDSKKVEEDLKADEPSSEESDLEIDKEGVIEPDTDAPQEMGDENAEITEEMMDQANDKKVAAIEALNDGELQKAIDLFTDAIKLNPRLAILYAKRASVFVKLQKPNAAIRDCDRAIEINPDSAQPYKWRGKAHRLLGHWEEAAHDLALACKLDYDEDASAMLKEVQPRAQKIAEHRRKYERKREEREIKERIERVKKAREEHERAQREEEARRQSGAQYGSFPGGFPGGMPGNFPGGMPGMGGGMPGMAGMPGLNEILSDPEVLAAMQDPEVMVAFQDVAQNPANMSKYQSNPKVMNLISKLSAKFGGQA
Chain of UniProt P38432 (P38432 whole entry, looked up): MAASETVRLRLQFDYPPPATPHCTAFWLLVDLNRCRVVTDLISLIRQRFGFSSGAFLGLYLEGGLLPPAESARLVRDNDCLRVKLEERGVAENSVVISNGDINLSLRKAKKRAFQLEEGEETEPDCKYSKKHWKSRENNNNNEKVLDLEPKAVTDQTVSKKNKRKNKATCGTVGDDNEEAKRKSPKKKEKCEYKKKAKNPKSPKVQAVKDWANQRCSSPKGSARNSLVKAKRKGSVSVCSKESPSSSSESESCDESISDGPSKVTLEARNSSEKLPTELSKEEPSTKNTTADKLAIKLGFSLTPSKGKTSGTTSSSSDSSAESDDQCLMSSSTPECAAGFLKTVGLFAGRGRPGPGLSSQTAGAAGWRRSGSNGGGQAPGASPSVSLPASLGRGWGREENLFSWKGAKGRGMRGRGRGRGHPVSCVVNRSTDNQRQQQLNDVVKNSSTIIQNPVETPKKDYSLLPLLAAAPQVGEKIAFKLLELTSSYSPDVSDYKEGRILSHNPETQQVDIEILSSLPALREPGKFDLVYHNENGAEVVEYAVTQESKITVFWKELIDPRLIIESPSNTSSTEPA
Chain of UniProt P06733 (P06733 whole entry, looked up): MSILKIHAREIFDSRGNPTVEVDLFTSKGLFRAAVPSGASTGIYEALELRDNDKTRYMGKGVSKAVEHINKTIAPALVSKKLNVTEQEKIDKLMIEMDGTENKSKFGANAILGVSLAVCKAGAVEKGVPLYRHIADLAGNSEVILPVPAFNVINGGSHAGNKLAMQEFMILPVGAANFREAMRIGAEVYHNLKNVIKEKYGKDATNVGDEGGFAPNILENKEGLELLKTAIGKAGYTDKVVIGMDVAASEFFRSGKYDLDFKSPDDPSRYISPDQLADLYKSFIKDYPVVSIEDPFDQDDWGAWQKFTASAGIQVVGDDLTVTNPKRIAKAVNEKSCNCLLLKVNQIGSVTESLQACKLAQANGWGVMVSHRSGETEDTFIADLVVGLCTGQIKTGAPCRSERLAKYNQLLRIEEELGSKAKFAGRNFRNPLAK
Chain of UniProt P07737 (P07737 whole entry, looked up): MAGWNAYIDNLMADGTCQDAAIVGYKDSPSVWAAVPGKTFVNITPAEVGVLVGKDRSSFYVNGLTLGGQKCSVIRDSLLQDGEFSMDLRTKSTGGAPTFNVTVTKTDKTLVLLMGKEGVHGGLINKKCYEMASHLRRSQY
Chain of UniProt O95983 (O95983 whole entry, looked up): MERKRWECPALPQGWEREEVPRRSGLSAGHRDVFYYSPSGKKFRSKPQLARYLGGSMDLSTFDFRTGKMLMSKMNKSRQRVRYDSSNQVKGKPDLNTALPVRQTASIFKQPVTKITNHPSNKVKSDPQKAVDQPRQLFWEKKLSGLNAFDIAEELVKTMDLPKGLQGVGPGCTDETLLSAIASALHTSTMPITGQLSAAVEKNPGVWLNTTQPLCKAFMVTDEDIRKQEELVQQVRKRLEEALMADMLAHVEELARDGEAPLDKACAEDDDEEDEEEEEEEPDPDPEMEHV
Chain of UniProt P27695 (P27695 whole entry, looked up): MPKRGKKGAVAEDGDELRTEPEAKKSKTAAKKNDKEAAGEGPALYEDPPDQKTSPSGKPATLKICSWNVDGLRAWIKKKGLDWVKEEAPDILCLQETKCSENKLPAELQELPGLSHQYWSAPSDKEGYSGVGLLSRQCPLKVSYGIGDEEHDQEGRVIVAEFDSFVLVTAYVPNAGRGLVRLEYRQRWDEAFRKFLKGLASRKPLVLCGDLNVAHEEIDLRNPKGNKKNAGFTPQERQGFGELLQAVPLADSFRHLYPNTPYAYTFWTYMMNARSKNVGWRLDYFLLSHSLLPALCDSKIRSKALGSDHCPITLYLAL

| Target | log2 ratio of iodoacetamide-alkyne labeling |
| --- | --- |
| AARS C723 (UniProt P49588) | 0.264 |
| PFN1 C17 (UniProt P07737) | -0.417 |
| UniProt P26639_C343 | 0.143 |
| IDH3A C331 (UniProt P50213) | 0.257 |
| RPS3 C97 (UniProt P23396) | 2.45 (active) |
| ST13 C209 (UniProt P50502) | 0.272 |
| FXR2 C270 (UniProt P51116) | 0.306 |
| VDAC2 C13 (UniProt P45880) | 1.11 (active) |
| HNRNPA3 C85 (UniProt P51991) | 0.23 |
| MAP1B C1228 (UniProt P46821) | 0.169 |
| DNMT1 C1226 (UniProt P26358) | -0.0963 |
| IMPDH2 C140 (UniProt P12268) | 1.11 (active) |
| MBD3 C266 (UniProt O95983) | 0.0164 |
| ANXA7 C363 (UniProt P20073) | 0.0125 |
| COIL C126 (UniProt P38432) | 0.729 |
| PEX5 C11 (UniProt P50542) | 0.204 |
| EIF2S3 C105 (UniProt P41091) | 0.341 |
| HSP90AA1 C420 (UniProt P07900) | -0.4 |
| RPL14 C42 (UniProt P50914) | 1.82 (active) |

| Target | log2 ratio of iodoacetamide-alkyne labeling |
| --- | --- |
| ACAA1 C177 (UniProt P09110) | 0.162 |
| UniProt P41250_C616 | -0.119 |
| IDH3A C359 (UniProt P50213) | 1.05 (active) |
| SLC7A1 C628 (UniProt P30825) | 0.105 |
| HNRNPM C653 (UniProt P52272) | 0.0149 |
| HNRNPA3 C196 (UniProt P51991) | -0.0216 |
| TAGLN2 C38 (UniProt P37802) | -0.0194 |
| CAPZA2 C111 (UniProt P47755) | 0.0355 |
| FBL C268 (UniProt P22087) | 0.27 |
| SCP2 C94 (UniProt P22307) | 0.136 |
| ENO1 C389 (UniProt P06733) | 0.125 |
| APEX1 C93 (UniProt P27695) | 0.0645 |
| RANBP2 C581 (UniProt P49792) | 0.41 |
| SP1 C604 (UniProt P08047) | -0.0454 |
| UniProt P49591_C431 | -0.00377 |
| UniProt P0DN79_C15 | 2.27 (active) |
| LRPPRC C863 (UniProt P42704) | -0.00586 |
| MTOR C300 (UniProt P42345) | 0.376 |
